For experiment [1], the system named is PRMT1 (protein arginine N-methyltransferase 1). Kind of experiment: PRMT1 binders on small-molecule microarrays, primary screen, biochemical, small-molecule microarray, 635 nm fluorescence (AID 1088).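 Further: binding of Prmt1 protein to compounds spotted on small-molecule microarray slides.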 The note with it: small-molecule microarray binding, higher = more signal.
The nature of experiment [2]: yeast growth modulation, basal conditions, primary screen, YJM789 clinical isolate, OD600, 24 h (AID 1089).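 Further: growth of clinical yeast isolate S. cerevisiae YJM 789 seeded 1000 cells per well; test concentration not given here.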 The note with it: S. cerevisiae YJM789 growth, higher = more signal, called active from +8 up or from −8 down.
The nature of experiment [3]: fission yeast growth modulation, primary screen, strain 972, OD600, 24 h, no modulator (AID 1090).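 Further: basal condition with compound alone and no growth modifier present; test concentration not given here.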 The note with it: S. pombe 972 growth, higher = more signal, called active from +8 up or from −8 down.
The nature of experiment [4]: S. cerevisiae growth modulation with rapamycin, primary screen, strain BY4716, OD600, 96 h (AID 1091). Further: test concentration not given here. The note with it: higher = more signal, called active from +8 up or from −8 down.
In experiment [5] the target is Torsin-1A-interacting protein 2 (Homo sapiens) (UniProt Q8NFQ8). Kind of experiment: LULL1 binders on small-molecule microarray, primary screen, cell lysate, human LULL1 lysate, 635/667 nm fluorescence (AID 1092).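 Further: probe is lysate of COS7 cells overexpressing human LULL1; score merges per-feature 667 nm fluorescence with signal-to-noise.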 The note with it: hLULL1 lysate binding, 635 nm fluorescence, higher = more signal.
Chain of Torsin-1A-interacting protein 2 (Homo sapiens) (Q8NFQ8 whole entry, looked up): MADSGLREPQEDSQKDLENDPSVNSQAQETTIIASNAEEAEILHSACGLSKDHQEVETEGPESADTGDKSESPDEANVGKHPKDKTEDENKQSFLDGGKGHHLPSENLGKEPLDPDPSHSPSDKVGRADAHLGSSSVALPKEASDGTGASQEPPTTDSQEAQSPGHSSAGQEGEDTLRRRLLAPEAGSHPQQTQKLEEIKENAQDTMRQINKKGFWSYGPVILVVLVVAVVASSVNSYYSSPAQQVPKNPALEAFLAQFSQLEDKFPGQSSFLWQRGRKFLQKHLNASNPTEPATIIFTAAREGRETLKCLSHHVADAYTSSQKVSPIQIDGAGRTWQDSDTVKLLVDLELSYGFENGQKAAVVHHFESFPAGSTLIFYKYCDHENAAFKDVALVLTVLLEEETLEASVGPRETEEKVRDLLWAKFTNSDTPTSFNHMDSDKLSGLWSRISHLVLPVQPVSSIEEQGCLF
A short description of experiment [6]: E. coli growth modulation, two-sided OD650, primary screen, E. coli filamentation project, strain DRC41, 24 h (AID 1093).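 Further: MC1000 strain lacking acrAB efflux and sulA so SOS filamentation is blocked; test concentration not given here.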 The note with it: OD650, 24 h, higher = more signal, called active from +8 up or from −8 down.
The nature of experiment [7]: small-molecule microarray binders of probe aLefty2, primary screen, biochemical, biotinylated probe, 635/667 nm fluorescence (AID 1094).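 Further: score merges spot fluorescence near 667 nm with spot signal-to-noise ratio.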 The note with it: higher = more signal.
Experiment [8] concerns Noggin (protein binding on small-molecule microarray). The experiment is described as follows: Noggin binders on small-molecule microarray, primary screen, biochemical, 635/667 nm fluorescence (AID 1095).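 Further: score merges 667 nm feature fluorescence with signal to noise over triplicate slides.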 The note with it: 635 nm fluorescence, higher = more signal.
The target in experiment [9] is Neurogenic locus notch homolog protein 3 (Homo sapiens) (UniProt Q9UM47). Kind of experiment: NOTCH3 binders on small-molecule microarray, primary screen, biochemical, 635/667 nm fluorescence (AID 1096). The note with it: NOTCH3 binding, 635 nm fluorescence, higher = more signal.
Chain of Neurogenic locus notch homolog protein 3 (Homo sapiens) (Q9UM47 whole entry, looked up): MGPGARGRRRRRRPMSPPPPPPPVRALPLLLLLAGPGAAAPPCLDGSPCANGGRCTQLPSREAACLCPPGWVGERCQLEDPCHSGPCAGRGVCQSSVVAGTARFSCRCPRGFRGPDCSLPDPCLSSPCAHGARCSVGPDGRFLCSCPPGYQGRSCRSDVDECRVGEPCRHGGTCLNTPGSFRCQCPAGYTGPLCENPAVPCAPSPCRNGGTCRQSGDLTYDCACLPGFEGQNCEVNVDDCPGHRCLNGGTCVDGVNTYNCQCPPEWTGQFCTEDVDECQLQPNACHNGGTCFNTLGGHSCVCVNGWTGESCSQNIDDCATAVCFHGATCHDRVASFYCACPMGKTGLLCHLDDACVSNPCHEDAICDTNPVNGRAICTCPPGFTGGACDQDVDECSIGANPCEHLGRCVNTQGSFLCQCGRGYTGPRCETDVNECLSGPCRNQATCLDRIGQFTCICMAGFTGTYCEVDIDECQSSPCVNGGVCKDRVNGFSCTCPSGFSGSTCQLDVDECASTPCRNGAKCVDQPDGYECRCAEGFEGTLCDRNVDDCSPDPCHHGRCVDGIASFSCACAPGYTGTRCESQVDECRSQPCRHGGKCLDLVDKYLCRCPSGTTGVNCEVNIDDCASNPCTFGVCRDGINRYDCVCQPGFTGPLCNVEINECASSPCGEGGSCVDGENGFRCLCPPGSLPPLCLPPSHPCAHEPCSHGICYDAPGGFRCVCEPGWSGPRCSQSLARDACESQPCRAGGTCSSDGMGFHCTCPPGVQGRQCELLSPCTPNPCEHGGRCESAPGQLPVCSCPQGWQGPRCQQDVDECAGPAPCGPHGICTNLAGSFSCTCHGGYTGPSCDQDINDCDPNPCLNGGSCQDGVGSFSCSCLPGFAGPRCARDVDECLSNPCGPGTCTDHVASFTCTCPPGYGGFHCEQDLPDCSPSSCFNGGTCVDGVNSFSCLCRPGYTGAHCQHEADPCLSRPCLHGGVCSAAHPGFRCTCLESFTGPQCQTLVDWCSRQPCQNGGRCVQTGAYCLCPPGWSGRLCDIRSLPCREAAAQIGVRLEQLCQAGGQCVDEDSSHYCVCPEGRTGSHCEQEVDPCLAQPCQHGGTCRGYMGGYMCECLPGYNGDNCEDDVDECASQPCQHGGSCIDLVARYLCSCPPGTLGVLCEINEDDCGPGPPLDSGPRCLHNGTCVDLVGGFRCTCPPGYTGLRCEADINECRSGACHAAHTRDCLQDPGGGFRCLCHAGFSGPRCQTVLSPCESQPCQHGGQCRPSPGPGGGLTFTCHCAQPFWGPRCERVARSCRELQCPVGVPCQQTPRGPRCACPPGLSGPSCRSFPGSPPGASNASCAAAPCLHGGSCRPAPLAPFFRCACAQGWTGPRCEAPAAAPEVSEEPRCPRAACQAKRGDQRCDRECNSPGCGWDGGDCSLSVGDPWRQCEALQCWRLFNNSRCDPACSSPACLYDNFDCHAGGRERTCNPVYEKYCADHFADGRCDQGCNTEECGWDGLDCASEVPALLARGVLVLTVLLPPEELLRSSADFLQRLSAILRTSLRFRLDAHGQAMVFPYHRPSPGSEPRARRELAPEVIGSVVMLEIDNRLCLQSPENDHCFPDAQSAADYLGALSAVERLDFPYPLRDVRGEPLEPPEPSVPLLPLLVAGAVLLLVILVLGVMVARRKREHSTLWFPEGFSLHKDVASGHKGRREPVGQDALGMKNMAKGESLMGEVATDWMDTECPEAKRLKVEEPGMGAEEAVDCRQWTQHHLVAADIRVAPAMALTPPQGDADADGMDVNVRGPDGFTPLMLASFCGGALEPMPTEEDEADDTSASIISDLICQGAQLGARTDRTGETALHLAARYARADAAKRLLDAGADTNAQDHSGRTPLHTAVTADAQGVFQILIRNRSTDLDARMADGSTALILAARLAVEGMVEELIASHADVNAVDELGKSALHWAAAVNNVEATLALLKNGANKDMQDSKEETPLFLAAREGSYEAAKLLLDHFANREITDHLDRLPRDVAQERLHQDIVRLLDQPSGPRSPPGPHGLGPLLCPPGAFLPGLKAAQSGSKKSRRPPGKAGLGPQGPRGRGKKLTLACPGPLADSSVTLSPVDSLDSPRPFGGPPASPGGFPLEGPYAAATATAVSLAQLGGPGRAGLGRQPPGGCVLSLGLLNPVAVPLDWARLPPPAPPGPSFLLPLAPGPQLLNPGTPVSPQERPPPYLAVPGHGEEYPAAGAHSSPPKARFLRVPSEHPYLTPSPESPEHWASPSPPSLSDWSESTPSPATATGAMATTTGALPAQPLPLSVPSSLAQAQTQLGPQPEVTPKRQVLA
Experiment [10] in a line: small-molecule microarray binders of probe aEGFR, primary screen, biochemical, biotinylated probe, 635/667 nm fluorescence (AID 1097).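 Further: probe is a biotinylated anti-EGFR antibody binding compounds printed on slides; score combines fluorescence near 667 nm and signal to noise of each spot.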 The note with it: higher = more signal.
The test system of experiment [11] is Plasmodium falciparum Sir2 (PF13_0152, Sir2A). Kind of experiment: pfSir2 binders on small-molecule microarrays, primary screen, biochemical, small-molecule microarray, 635 nm fluorescence (AID 1098).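 Further: score merges spot fluorescence intensity with its signal-to-noise ratio.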 The note with it: small-molecule microarray binding, fluorescence 635 nm; higher = more signal.
Experiment [12] can be described thus: small-molecule microarray binders of probe aDKK1, primary screen, biochemical, biotinylated probe, 635/667 nm fluorescence (AID 1099).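 Further: score merges 667nm spot fluorescence with signal to noise across triplicate slides; reference of the scale not given here.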 The note with it: higher = more signal.
The nature of experiment [13]: small-molecule microarray binders of probe aCHRDL2, primary screen, biochemical, biotinylated probe, 635/667 nm fluorescence (AID 1100). The note with it: higher = more signal.
The nature of experiment [14]: splicing luciferase reporter signal modulators, primary screen, spliceosome inhibition project, cell-based, HEK293, splice +/- reporter (AID 1101).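 Further: HEK293 cells carrying a splicing-competent luciferase reporter gene; test concentration not given here.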 The note with it: luminescence, 24 h, higher = more signal, called active from +8 up or from −8 down. For orientation: Reporter assays use an easily measured gene product as a stand-in for the process of interest.
In experiment [15] the target is Fibroblast growth factor 10 (Homo sapiens) (UniProt O15520). The experiment is described as follows: FGF10 binders on small-molecule microarrays, primary screen, biochemical, small-molecule microarray, 635 nm fluorescence (AID 1102). The note with it: FGF10 binding, fluorescence 635 nm, higher = more signal.
Chain of Fibroblast growth factor 10 (Homo sapiens) (O15520 whole entry, looked up): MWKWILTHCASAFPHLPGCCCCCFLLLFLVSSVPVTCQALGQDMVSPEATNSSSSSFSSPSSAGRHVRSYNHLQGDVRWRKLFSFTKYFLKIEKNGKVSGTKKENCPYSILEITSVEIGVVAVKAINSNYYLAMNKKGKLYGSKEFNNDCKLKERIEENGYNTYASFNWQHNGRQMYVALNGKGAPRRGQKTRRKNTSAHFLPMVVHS
The test system of experiment [16] is glycogen synthase kinase-3 (GSK3A per assay name; protocol says GSK3B). The experiment is described as follows: GSK3 binders on small-molecule microarrays, primary screen, biochemical, small-molecule microarray, 635 nm fluorescence, GSK3A (AID 1103). Further: the record names both GSK3A and GSK3B. The note with it: small-molecule microarray binding, fluorescence 635 nm; higher = more signal.
Experiment [17] concerns the target Epidermal growth factor receptor (Homo sapiens) (UniProt P00533). The experiment is described as follows: EGFR binders on small-molecule microarrays, primary screen, biochemical, small-molecule microarray, 635 nm fluorescence (AID 1104).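 Further: score merges 667 nm emission intensity with spot signal to noise over triplicate slides.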 The note with it: EGFR binding, higher = more signal.
Experiment [18] concerns the target Follistatin-related protein 3 (Homo sapiens) (UniProt O95633). The experiment is described as follows: FSTL3 binders on small-molecule microarrays, primary screen, biochemical, small-molecule microarray, 635 nm fluorescence (AID 1105).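 Further: score merges emission near 667 nm and signal to noise per printed spot across three slides.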 The note with it: FSTL3 binding, higher = more signal.
Experiment [19] has as its target Dickkopf-related protein 1 (Homo sapiens) (UniProt O94907). Kind of experiment: DKK1 binders on small-molecule microarrays, primary screen, biochemical, small-molecule microarray, 635 nm fluorescence scan (AID 1106).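 Further: score merges emission near 667 nm with signal to noise over three replicate slides.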 The note with it: DKK1 binding, higher = more signal.
For experiment [20], the system named is Inhibin beta A chain (activin A). Kind of experiment: INHBA (activin A) binders on microarrays, primary screen, biochemical, small-molecule microarray, 635 nm fluorescence scan (AID 1107).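 Further: mouse activin A protein probed at 4.33 µg/mL on printed slides; score merges bound-protein fluorescence near 667 nm with spot signal-to-noise.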 The note with it: small-molecule microarray binding, higher = more signal.

Among the data in PubChem BioAssay are composite z-score and z-score values, retold here.

Activity calls are given as the source filed them.

Chain of Follistatin-related protein 3 (Homo sapiens) (O95633 whole entry, looked up): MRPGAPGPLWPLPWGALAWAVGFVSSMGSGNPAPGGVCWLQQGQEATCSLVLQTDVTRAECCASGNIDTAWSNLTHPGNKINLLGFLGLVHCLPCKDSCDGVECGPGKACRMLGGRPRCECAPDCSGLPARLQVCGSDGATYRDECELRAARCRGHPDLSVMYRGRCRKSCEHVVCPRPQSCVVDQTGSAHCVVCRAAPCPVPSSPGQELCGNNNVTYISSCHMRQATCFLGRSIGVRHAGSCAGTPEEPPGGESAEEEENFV
Chain of Epidermal growth factor receptor (Homo sapiens) (P00533 whole entry, looked up): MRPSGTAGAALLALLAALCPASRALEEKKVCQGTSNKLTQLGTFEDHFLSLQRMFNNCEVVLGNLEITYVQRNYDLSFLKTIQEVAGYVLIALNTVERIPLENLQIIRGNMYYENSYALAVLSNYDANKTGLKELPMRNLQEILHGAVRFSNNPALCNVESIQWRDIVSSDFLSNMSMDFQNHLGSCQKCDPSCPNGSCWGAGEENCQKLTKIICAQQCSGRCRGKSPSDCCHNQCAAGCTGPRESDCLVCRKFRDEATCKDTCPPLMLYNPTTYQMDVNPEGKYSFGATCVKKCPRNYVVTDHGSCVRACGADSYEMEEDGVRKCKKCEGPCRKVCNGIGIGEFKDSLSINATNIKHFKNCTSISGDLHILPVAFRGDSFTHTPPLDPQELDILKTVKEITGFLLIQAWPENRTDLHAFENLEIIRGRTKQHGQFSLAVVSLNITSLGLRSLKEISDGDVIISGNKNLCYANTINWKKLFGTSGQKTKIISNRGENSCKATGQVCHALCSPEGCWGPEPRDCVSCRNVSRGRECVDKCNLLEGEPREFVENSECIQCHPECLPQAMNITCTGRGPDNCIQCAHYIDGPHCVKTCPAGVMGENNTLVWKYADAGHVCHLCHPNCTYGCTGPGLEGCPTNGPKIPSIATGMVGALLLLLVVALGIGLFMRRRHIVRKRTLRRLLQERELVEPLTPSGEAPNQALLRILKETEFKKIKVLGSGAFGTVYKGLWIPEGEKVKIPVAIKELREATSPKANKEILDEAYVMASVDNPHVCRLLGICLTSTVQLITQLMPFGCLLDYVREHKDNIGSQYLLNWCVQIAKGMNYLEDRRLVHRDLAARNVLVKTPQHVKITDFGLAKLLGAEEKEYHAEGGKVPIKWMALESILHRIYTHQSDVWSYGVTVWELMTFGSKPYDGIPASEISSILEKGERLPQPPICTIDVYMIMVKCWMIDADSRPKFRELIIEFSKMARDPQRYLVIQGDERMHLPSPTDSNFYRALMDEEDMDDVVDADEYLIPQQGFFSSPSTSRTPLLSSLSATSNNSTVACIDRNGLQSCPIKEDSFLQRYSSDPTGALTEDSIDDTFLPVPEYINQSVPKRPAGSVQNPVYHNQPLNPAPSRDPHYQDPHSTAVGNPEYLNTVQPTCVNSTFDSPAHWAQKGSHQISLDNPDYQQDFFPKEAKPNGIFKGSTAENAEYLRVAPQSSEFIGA
Chain of Dickkopf-related protein 1 (Homo sapiens) (O94907 whole entry, looked up): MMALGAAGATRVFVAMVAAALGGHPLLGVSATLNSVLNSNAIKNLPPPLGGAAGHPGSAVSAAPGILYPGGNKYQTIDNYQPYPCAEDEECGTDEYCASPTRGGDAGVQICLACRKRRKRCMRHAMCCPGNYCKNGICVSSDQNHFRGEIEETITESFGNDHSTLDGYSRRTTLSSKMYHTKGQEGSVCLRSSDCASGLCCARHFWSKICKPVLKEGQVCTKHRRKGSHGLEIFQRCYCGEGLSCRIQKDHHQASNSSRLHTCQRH

With `COC(=O)CC=C[C@@H](C)[C@@H](C=NOC[C@H]1O[C@H](c2ccccc2)C=C[C@@H]1Oc1ccc(OC)cc1)OC`, the composite z-score is -0.356 in [1]; -0.072 in [5]; -0.258 in experiment [7]; 0.0133 in experiment [8]; -1.13 in [9]; -0.253 in [10]. Moreover, the composite z-score was -0.67 in experiment [11]; -0.242 in experiment [12]; -0.212 in experiment [13]; 0.268 in experiment [15]; -0.393 in experiment [16]; -0.587 in [17]. The composite z-score was 0.173 in experiment [18], -0.0407 in experiment [19] and 0.807 in experiment [20]. Moreover, the z-score was -0.337 (inactive) in experiment [2]; 0.427 (inactive) in [3]; 0.439 (inactive) in experiment [4]; -0.19 (inactive) in [6]; -0.194 (inactive) in experiment [14].
`CCOC(=O)NN=C1C[C@@H](O)[C@@H](O)[C@@H]2[C@@H]3C(=O)N([C@@H](C)c4ccccc4)C(=O)[C@@H]3CC[C@H]12`: the composite z-score in [1] was 0.215; in experiment [5], 0.261; in [7] it was -0.0458; in experiment [8], 0.264; in experiment [9], 0.507; in experiment [10], 0.0122. The composite z-score in experiment [11] is 0.209; in experiment [12] it was -0.0719; in experiment [13], -0.183; in experiment [15] it was 0.225; in [16], 0.515; in experiment [17], 0.308. Moreover, the composite z-score in experiment [18] stood at 0.345; in experiment [19], 0.309; in experiment [20], 0.121. For the same molecule, the z-score is -0.612 (inactive) in experiment [2]; 0.366 (inactive) in [3]; -0.222 (inactive) in [4]; 0.352 (inactive) in [6]; -0.681 (inactive) in experiment [14].
On to `CC(CCN1CCCCc2nc(C)c(C)cc21)=NO[C@H](C)c1cn([C@H](CO)Cc2ccccc2)nn1`, for which the composite z-score is 1.1 in experiment [1]; 0.592 in experiment [5]; 0.0345 in experiment [7]; 0.196 in experiment [8]; 0.108 in experiment [9]; -0.026 in [10]. Further, the composite z-score was 0.79 in experiment [11]; -0.0963 in experiment [12]; -0.65 in experiment [13]; 0.383 in experiment [15]; -0.393 in experiment [16]; 0.773 in experiment [17]. In addition, the composite z-score in experiment [18] is 1.25; in experiment [19], 0.885; in experiment [20], 1.15. In addition, the z-score is -0.585 (inactive) in experiment [2]; 0.446 (inactive) in [3]; -0.382 (inactive) in [4]; -0.425 (inactive) in [6]; 0.339 (inactive) in experiment [14].
For the molecule `O=c1n(Cc2cc3c(cc2Cl)OCO3)c(=O)n2n1CC[C@@H]1C(=NOCc3ccccc3)[C@H]3O[C@H]3[C@@H](O)[C@@H]12`, the composite z-score is 0.499 in experiment [1]; -0.056 in experiment [5]; -0.0963 in [7]; 0.498 in experiment [8]; 0.68 in experiment [9]; -0.0371 in experiment [10]. In addition, the composite z-score in [11] is 0.172; in experiment [12], 0.87; in experiment [13] it was -0.546; in experiment [15], 0.531; in experiment [16], 0.432; in [17] it was 0.452. In addition, the figures for the composite z-score in experiment [18], in experiment [19] and in [20] were 0.587, 0.669 and 0.111, respectively. In addition, the z-score was -1.97 (inactive) in experiment [2]; -1.25 (inactive) in experiment [3]; -0.756 (inactive) in experiment [4]; -0.363 (inactive) in experiment [6]; -1 (inactive) in experiment [14].
`C=CC[C@@H]1C=C[C@H](ON=C(C)CCC(=O)OC[C@H]2O[C@H](C#Cc3ccccc3)C=C[C@@H]2Oc2ccc(C)cc2)[C@@H](CO)O1`: the composite z-score in experiment [1] was 1.54; in experiment [5], 2.2; in experiment [7], -0.116; in [8], 0.615; in [9] it was 1.12; in experiment [10] it was 0.109. In addition, the composite z-score was 1.19 in experiment [11]; -0.0927 in [12]; -0.515 in [13]; 1.16 in experiment [15]; 1.01 in [16]; 0.298 in experiment [17]. Also, the composite z-score in [18] is 1.04; in [19], 0.606; in [20], -0.117. The z-score was 1.28 (inactive) in [2]; 0.275 (inactive) in experiment [3]; 1.06 (inactive) in [4]; 0.943 (inactive) in [6]; -0.439 (inactive) in experiment [14].
